A number with no mark means an inactive call.

Common to all, as to assay: log2 ratio of Biotin-Ahx-Ub-VS probe labelling (fragment/DMSO); higher = less target engagement (more negative = stronger competition), active = hit call of the paper (q ≤ 0.05, log2 ratio ≤ -1)
Holding throughout (settings): compound concentration: 200 uM; treatment time: 3 h

In experiment [1] the target is T1, USP42 (UniProt Q9H9J4).
T1 sequence (whole entry): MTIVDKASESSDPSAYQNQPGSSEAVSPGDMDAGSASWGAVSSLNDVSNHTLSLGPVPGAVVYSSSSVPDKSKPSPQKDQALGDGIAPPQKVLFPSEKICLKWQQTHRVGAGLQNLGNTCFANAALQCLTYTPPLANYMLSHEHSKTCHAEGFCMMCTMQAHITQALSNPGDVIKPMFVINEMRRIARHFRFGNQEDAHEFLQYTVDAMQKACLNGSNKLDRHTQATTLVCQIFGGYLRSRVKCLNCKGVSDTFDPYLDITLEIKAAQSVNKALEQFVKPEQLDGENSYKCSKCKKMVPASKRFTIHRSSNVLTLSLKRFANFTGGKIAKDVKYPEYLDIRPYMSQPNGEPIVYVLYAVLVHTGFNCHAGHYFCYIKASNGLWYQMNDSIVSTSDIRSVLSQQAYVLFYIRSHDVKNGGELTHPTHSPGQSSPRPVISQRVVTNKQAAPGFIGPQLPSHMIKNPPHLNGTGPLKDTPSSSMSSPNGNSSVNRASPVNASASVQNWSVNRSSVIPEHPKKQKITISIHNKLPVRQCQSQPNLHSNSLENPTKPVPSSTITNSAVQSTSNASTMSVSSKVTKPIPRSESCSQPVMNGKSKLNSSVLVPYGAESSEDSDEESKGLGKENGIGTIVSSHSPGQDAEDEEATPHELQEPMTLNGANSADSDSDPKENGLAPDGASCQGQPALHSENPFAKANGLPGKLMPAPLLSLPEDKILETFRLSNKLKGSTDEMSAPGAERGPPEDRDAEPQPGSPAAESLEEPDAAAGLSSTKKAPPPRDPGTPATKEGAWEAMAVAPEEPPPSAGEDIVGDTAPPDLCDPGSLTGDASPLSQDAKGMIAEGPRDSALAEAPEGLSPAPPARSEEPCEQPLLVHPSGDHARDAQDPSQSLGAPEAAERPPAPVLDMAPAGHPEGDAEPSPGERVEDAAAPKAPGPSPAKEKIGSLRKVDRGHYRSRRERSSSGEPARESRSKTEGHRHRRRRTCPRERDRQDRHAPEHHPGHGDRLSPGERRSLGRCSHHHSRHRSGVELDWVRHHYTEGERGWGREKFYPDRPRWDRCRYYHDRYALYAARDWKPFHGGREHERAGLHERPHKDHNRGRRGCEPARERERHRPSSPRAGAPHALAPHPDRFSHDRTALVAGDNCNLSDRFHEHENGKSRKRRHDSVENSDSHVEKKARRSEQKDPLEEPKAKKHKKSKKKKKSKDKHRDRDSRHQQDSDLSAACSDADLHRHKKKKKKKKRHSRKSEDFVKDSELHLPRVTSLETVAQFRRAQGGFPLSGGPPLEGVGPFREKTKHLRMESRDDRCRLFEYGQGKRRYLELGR
The method in brief: (§1)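 Labelled DUBs from HEK293T lysate were NeutrAvidin-enriched, digested with LysC and trypsin, and run by diaPASEF LC-MS/MS. Before that, each 495 µg sample in Tris/CHAPS/IGEPAL buffer with protease inhibitors was treated in triplicate with fragment at 200 µM or vehicle for 3 h, then with Biotin-Ahx-Ub-VS at 0.5 µM final for 1 h. Values are average log2 ratios of fragment over vehicle by unpaired t-test, based on global-median-normalised Spectronaut label-free quantities from proteins with ≥2 unique peptides.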

Experiment [2] has as its target USP46 (UniProt P62068). The gist of the method: as §1
Experiment [3] concerns the target T2, USP47 (UniProt Q96K76).
T2 sequence (whole entry): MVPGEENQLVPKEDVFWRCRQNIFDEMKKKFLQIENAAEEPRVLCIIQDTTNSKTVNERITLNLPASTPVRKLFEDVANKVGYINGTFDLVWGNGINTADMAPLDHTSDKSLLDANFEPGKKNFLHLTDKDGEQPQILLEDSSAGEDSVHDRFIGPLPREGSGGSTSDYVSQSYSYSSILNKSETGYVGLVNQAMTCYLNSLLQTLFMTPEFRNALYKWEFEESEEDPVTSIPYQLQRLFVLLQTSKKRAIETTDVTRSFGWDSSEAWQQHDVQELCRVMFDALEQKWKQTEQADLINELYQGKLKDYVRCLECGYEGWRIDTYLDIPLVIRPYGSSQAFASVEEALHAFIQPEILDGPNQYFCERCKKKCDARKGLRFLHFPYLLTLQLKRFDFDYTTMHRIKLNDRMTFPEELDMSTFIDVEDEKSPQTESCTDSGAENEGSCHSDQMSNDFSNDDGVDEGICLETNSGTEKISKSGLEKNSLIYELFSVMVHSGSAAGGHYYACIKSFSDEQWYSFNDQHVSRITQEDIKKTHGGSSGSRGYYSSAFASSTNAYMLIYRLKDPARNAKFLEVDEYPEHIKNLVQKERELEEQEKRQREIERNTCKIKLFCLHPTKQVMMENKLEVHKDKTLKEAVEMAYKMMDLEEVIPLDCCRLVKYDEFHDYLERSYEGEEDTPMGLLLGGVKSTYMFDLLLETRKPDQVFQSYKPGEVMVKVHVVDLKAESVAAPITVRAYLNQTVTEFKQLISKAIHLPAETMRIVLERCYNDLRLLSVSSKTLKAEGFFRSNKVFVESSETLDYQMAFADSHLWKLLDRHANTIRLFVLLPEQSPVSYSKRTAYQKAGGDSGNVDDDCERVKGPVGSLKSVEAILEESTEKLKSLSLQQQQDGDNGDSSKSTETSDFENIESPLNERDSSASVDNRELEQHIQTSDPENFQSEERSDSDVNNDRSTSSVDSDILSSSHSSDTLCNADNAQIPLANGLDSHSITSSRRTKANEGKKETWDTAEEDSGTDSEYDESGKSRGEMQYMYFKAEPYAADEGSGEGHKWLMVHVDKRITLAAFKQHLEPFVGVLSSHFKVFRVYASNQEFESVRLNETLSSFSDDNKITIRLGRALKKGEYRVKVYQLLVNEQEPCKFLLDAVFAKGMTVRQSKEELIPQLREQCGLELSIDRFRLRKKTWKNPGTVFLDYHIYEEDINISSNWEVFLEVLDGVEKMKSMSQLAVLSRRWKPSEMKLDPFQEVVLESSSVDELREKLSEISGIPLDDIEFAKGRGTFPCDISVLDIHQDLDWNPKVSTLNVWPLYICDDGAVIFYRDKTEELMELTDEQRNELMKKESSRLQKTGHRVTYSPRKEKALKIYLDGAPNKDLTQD
The gist of the method: as §1

The target of experiment [4] is T3, USP48 (UniProt Q86UV5).
T3 sequence (whole entry): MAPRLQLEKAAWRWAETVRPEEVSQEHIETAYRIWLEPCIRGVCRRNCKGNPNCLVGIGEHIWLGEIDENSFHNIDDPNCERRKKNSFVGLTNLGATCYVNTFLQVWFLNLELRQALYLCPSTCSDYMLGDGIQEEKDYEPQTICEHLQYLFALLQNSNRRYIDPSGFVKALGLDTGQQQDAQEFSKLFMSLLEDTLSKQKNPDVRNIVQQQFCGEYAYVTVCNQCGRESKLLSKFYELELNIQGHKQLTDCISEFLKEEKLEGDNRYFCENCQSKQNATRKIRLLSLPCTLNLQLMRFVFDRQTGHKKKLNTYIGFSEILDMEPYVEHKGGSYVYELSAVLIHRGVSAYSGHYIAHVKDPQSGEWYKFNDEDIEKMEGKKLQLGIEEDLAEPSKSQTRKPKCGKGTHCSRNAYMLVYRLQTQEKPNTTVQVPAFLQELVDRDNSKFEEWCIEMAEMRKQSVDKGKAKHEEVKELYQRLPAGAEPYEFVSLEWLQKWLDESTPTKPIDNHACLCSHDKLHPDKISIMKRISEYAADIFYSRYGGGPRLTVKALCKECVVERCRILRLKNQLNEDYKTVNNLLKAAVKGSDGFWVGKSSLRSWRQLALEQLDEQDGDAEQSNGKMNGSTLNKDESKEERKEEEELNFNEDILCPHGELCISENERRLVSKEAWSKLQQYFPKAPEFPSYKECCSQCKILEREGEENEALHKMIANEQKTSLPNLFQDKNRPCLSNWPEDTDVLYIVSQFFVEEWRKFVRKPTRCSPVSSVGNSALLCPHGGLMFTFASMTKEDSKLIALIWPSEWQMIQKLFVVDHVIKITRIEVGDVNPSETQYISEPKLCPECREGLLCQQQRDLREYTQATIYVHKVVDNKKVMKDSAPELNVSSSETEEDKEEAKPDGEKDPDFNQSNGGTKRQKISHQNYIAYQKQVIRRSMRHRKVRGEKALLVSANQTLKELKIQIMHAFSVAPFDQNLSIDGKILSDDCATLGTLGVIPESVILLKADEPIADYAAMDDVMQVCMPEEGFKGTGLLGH
The gist of the method:
as §1

Experiment [5] concerns the target T4, USP5 (UniProt P45974).
T4 sequence (whole entry): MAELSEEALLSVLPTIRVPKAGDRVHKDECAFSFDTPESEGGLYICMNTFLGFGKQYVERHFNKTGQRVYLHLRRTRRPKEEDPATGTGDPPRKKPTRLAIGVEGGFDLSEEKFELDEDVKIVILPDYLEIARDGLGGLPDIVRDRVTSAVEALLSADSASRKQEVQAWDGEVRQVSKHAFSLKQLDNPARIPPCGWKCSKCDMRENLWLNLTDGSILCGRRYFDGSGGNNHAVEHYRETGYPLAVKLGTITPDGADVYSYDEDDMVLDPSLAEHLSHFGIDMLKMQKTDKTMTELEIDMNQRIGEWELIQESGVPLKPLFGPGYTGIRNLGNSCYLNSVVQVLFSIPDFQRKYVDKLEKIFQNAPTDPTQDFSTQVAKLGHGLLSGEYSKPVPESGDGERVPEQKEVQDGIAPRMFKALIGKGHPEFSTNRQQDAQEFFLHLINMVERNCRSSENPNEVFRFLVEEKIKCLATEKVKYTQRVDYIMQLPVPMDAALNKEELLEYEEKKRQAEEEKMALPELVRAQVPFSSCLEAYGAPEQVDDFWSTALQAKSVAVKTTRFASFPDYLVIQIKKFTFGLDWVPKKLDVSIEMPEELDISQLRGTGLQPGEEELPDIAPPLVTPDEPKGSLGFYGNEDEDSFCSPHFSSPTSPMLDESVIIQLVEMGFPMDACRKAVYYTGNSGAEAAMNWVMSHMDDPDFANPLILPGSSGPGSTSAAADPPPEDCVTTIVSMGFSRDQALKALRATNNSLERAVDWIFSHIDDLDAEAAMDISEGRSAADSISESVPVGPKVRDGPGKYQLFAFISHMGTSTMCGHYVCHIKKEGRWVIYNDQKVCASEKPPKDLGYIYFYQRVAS
The gist of the method:
as §1

The target of experiment [6] is USP54 (UniProt Q70EL1). The gist of the method:
as §1

For experiment [7], the target named is USP7 (UniProt Q93009). The gist of the method: as §1
The target of experiment [8] is T5, USP8 (UniProt P40818).
T5 sequence (whole entry): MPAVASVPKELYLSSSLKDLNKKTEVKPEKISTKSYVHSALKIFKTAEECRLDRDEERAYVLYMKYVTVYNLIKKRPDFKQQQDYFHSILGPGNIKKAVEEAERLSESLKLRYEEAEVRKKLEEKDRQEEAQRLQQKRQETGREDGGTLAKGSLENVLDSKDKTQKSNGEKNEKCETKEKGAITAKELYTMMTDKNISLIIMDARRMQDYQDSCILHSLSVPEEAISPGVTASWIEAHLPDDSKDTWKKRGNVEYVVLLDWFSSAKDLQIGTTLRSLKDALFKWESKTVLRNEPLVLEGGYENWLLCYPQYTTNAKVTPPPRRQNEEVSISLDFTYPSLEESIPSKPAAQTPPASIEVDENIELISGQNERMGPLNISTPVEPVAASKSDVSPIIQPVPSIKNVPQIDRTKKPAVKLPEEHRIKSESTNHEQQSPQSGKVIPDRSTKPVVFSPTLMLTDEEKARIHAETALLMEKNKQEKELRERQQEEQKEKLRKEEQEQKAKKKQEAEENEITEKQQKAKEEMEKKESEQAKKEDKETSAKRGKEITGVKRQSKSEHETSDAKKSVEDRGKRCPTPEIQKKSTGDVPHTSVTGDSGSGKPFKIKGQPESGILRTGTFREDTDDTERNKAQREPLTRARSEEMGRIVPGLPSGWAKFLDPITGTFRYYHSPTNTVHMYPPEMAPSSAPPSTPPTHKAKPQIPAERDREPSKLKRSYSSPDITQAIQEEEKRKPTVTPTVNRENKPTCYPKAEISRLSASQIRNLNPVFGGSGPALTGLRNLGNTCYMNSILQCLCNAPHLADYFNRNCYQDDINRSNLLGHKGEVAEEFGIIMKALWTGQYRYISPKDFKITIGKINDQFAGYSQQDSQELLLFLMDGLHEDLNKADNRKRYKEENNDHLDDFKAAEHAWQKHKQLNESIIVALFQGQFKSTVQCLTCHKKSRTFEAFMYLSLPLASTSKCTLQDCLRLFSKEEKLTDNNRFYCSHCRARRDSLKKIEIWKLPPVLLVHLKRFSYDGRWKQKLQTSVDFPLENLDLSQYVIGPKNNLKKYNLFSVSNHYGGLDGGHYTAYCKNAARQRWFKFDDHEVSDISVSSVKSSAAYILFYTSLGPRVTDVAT
The gist of the method:
as §1

Experiment [9] deals with USP9X (UniProt Q93008). The method in brief: as §1
Experiment [10] deals with UniProt O00487. The method in brief:
as §1

Chain of USP7 (Q93009 whole entry, looked up): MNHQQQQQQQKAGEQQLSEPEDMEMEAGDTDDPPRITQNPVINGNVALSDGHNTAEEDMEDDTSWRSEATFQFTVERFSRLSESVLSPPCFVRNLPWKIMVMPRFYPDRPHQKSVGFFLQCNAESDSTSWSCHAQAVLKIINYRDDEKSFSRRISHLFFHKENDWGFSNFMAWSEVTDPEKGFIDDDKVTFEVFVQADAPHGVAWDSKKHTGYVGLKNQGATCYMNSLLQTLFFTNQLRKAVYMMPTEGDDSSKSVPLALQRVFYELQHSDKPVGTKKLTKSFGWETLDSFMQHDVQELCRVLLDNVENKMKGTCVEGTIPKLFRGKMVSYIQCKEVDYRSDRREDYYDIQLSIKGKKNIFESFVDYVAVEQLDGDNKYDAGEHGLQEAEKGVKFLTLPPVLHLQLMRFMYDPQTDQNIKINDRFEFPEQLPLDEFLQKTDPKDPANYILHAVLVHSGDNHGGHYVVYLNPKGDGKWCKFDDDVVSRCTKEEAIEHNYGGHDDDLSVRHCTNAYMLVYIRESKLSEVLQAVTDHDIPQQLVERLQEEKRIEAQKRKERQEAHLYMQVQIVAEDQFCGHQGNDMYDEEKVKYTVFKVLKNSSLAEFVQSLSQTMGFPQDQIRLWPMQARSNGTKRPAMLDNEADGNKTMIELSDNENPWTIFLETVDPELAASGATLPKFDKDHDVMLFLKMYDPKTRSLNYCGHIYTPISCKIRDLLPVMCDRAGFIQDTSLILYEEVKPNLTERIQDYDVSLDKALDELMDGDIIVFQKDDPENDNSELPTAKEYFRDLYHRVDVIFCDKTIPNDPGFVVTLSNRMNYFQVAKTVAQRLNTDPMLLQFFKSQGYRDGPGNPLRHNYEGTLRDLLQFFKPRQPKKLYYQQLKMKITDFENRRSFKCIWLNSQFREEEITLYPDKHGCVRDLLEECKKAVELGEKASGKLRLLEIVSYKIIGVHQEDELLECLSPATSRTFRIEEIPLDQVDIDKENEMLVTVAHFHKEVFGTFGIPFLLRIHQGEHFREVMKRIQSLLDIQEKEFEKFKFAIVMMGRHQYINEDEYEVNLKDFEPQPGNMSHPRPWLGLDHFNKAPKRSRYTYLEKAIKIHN
Chain of UniProt O00487 (O00487 whole entry): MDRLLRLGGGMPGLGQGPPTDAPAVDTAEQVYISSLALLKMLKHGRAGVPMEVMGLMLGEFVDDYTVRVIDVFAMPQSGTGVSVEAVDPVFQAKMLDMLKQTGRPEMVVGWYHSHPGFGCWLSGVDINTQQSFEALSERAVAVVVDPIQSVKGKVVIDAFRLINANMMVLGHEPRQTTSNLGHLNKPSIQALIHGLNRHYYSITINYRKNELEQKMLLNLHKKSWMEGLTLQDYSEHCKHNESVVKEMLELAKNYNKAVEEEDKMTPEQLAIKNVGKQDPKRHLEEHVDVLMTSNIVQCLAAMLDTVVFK
Chain of USP54 (Q70EL1 whole entry): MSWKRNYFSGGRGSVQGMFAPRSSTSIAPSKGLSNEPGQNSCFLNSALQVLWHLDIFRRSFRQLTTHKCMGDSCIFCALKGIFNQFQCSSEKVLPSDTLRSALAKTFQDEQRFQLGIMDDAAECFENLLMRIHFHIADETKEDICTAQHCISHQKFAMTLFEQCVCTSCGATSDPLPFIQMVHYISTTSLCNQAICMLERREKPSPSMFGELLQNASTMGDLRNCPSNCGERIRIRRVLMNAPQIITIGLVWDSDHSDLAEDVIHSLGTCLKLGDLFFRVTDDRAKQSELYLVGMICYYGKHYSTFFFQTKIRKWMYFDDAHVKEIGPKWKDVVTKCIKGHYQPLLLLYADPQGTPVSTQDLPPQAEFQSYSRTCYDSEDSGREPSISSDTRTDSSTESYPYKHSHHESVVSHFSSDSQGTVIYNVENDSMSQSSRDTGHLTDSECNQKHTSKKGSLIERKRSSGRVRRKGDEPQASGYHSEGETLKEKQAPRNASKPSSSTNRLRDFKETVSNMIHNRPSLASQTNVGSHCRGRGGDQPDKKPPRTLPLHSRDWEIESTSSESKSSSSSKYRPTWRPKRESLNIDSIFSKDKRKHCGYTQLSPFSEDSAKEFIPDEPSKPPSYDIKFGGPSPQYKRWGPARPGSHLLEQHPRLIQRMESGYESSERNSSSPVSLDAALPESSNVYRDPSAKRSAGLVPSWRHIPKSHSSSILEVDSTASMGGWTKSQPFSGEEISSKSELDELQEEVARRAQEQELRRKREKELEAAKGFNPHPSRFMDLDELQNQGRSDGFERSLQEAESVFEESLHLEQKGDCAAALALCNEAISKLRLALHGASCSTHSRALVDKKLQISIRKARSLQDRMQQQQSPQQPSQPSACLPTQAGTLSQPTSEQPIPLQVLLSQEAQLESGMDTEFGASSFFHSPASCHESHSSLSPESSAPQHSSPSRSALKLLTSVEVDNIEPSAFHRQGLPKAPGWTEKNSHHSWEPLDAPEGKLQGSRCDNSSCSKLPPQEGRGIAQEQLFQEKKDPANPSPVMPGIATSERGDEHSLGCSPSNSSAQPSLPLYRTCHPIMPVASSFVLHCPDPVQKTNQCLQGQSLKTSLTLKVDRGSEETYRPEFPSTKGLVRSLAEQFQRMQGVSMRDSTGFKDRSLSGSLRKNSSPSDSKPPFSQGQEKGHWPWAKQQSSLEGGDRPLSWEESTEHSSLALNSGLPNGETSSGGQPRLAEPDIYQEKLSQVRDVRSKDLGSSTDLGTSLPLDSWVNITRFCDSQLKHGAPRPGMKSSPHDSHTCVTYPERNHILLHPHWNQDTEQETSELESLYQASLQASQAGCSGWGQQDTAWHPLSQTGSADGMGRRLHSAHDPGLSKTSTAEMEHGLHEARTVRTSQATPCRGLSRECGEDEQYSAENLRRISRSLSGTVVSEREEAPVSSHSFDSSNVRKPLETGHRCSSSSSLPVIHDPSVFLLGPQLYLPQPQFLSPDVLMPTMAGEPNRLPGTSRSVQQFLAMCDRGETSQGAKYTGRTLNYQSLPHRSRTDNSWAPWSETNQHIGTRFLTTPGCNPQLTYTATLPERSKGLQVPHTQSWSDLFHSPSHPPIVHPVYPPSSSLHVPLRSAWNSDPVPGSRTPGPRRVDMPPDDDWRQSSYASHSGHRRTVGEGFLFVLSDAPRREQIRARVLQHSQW
Chain of USP46 (P62068 whole entry): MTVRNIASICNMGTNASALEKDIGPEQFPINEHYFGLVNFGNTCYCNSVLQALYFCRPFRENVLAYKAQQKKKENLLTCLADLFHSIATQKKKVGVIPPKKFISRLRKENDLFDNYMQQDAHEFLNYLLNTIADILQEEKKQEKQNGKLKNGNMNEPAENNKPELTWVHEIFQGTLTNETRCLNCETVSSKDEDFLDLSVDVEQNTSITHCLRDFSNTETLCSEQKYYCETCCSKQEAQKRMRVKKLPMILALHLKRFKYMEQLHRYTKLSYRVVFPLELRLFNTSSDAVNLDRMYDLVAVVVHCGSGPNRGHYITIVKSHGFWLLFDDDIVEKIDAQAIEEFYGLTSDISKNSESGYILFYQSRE

In the case of `Cl.O=C(CCl)N1CC(c2ccc(Br)cn2)C1`, the “log2 ratio of Biotin-Ahx-Ub-VS probe labelling” value in [1] is 0.0546; in [2], -0.129; in experiment [3], -0.944; in [4], -0.383; in experiment [5] it was 0.197; in experiment [6], 0.556. For the same compound, the “log2 ratio of Biotin-Ahx-Ub-VS probe labelling” value in [7] was -1.29 (active); in experiment [8], -0.318; in [9], -0.297; in experiment [10], -0.285.

The values above are taken from the supplement of paper PMC11732987, “Enantioselective OTUD7B fragment discovery through chemoproteomics screening and high-throughput optimisation” (Communications Chemistry, 2025).
